# Laboratory results reported in PubChem BioAssay AID651789 (National Center for Advancing Translational Sciences (NCATS), 2012).
# Inconclusive results are not listed. Where a call stands in place of a potency, no number is given. Active and inactive are the calls of the source. The call rests on the fitted dose curve; in most records, active means well fitted inhibition curve with a large enough effect; inconclusive means small, poorly fitted or top-dose-only effect; inactive means no such curve, though single readings can be large or run the other way.
# Test: Acumen qHTS Assay for Inhibitors of the mTORC1 Signaling Pathway in WT MEF Cells: Hit Validation; further: nearly all actives have a fitted effect of over 60% in size
# Settings: Acumen imaging; series mostly up to 37.3 µM
# Excerpt: The mammalian target of rapamycin (mTOR) is an intracellular serine/threonine kinase Aberrant regulation of mTOR signaling plays a causative role in a number of human diseases, including cancer, benign tumors such as lymphangioleiomyomatosis (LAM) and Tuberous Sclerosis Complex (TSC), and metabolic diseases such as diabetes and obesity. This project aims to identify inhibitors of ribosomal protein S6 (rpS6) phosphorylation. The phosphorylation of rpS6 is a key event downstream of mTOR activation. The assay uses a phospho-specific antibody of phospho-rpS6 to detect inhibitors of mTOR activation. Mutations in the Tsc1 and Tsc2 genes are the underlying genetic lesions responsible for TSC, causing constitutive activation of the mTORC1 pathway and leading to profound effects on cell metabolism. Aberrant metabolism in cancer has recently received significant attention as a target to develop therapeutic agents in the treatment of cancer.1 As Tsc2-/- cells have lost the ability to respond to energy and growth factor deprivation, these cells are unable to properly down regulate cellular biosynthetic processes in response to metabolic stress, and are thus extremely sensitive to glucose deprivation-induced death.2 A central goal of this project is to explore the unique cell survival and metabolic properties of cells with Tsc1 or Tsc2 by screening for compounds that selectively target the Tsc2-/- MEFs by screening both Tsc2-/- and WT MEF cell lines. We hope to better understand these aspects of TSC physiology in order to exploit them for therapeutic benefit.
# NIH Molecular Libraries Probe Production Centers Network [MLPCN]
# NIH Chemical Genomics Center [NCGC]
# Assay Submitter (PI): Blenis, John; Harvard University
# For quantitative high throughput analysis of mTORC1 signaling, we developed a cell-based assay for immuno-fluorescence based detection of rpS6 phosphorylation on the Acumen Explorer that will be used a platform for the primary small molecule screen. Mouse embryonic fibroblasts (MEFs) are cultured in 1536-well plates using DMEM + 10% FBS. Twenty-four hrs after plating, test compounds (solubilized in DMSO) are delivered and incubated with the cells for 24 hrs at 37 degree Celsius. Following the incubation, media with compound is aspirated and the cells are fixed in 4% paraformaldehyde (PFA) containing PBS + 0.2% TX-100. Next, PFA is aspirated, cells are washed two times with PBS plus 0.2% TX-100 and the cells are blocked for 1 hr at room temperature (blocking buffer: LiCOR Blocking Buffer plus 0.2% TX-100). This is followed by aspiration and staining with Alexa-488 conjugated-phospho-rpS6 Ser235/236 antibody for 2 hours at room temperature (Cell Signaling Technology # 4803, 1:50 dilution in blocking buffer). Cells are washed two times with PBS plus 0.2% TX-100, and stained with 10 uM propidium iodide (PI) for 20-25 minutes for cell number measurement (1:500 dilution of Hoescht staining is also added for IN Cell imaging). The plates are scanned on the Acumen Explorer laser scanning instrument (TTP Labtech) using the 488nm laser for simultaneous excitation of the Alexa-488 and PI. […] Fluorescence emission from the PI stain is selected using a 575-640 nm band pass filter. The normalized phospho-S6 staining is calculated as the ratio of the integrated Alexa 488 intensity divided by the integrated PI intensity for the single concentration rapamycin control (7.5 nM) and DMSO columns. […] Inhibition of the pathway is defined based on the normalized phospho-S6 intensity in rapamycin treated cells. Active cells are defined as those with a normalized phospho-S6 staining above this threshold, and each treatment is reported as the % positive cells in the well, where thresholds are defined by selecting wells with the highest and lowest signal and differentiating between the % non-active and % active populations. In addition to the pathway specific phospho-S6 endpoint, the number of PI stained cells from the Acumen is recorded as a measure of cell viability. […]
# Potency means the concentration at half of the fitted maximal effect.
row,SMILES,Potency
1,Cn1nnnc1SCCCNCc1ccccc1OCc1ccc(Cl)cc1,inactive
2,CC(C)(C)c1ccc(C2NC(=O)c3n[nH]c(-c4cccs4)c32)cc1 (stereo not given),inactive
3,COc1ccc(CCN(C)CCCC(C#N)(c2ccc(OC)c(OC)c2)C(C)C)cc1OC (stereo not given),inactive
4,CCOC(=O)c1ccc(NC(=O)c2nc(S(=O)(=O)Cc3ccccc3)ncc2Cl)cc1,6.56 µM (active)
5,Cc1ccc(NC(=O)Cn2cc(C(=O)C3CCCCC3)c3ccccc32)cc1,inactive
6,COCc1oc2ccc(NS(=O)(=O)c3ccc(C)cc3)cc2c1C(=O)OC,5.85 µM (active)
7,CCCC1=Nc2cc(C(=O)NCc3ccccc3)ccc2Sc2ccccc21,2.61 µM (active)
8,Cc1ccc(C(=O)c2cn(CC(=O)NCc3ccccc3Cl)c3nc(C)ccc3c2=O)cc1,inactive
9,CCOC(=O)Cc1ccc(NC(=O)n2ncc3cc(Cl)ccc32)cc1,inactive
10,CCOC(=O)c1c(NC(=O)c2nc(S(C)(=O)=O)ncc2Cl)sc(C(C)=O)c1C,2.07 µM (active)
11,Cc1cccc(NC(=O)c2nc(S(C)(=O)=O)ncc2Cl)c1,1.65 µM (active)
12,Cc1nn(C(C)C(=O)NC2CCCCC2)c(=O)c2c1sc1ccccc12 (stereo not given),inactive
13,Cc1cccc(Cn2cc(C(=O)Nc3ccc(F)c(C(F)(F)F)c3)ccc2=O)c1,inactive
14,Cc1ccc(C)c(Cn2c3ccccc3c3cnn(CC(=O)NC(C)CCc4ccccc4)c(=O)c32)c1 (stereo not given),18.5 µM (active)
15,O=C(Nc1ccccc1)N(Cc1cccc(Cl)c1)c1ccccn1,inactive
16,CN(Cc1ccccc1)C(=O)CSc1c2c(nc3ccc(Cl)cc13)CCCC2,inactive
17,COc1ccc(OCC(O)Cn2c(=N)n(CCN3CCCCC3)c3ccccc32)cc1 (stereo not given),inactive
18,COc1cc(C(=O)n2nc(C)c(Sc3ccc(Cl)cc3)c2C)cc(OC)c1OC,inactive
19,O=S(=O)(NCc1nc2cccnc2n1Cc1ccccc1Cl)c1ccc(F)c(Cl)c1,inactive
20,Cc1nn(CCCC(=O)NCc2cccc(Cl)c2)c(=O)c2c1sc1ccccc12,inactive

row,SMILES,Potency
1,CCn1c(=O)sc2cc(NS(=O)(=O)c3ccc(F)c(C)c3)ccc21,inactive
2,CCc1ccc(CNc2ncc(-c3cccc(OC)c3)n2C)cc1,inactive
3,Cc1cc(OCC(=O)Nc2cc(-c3nc4ccccc4[nH]3)ccc2C)ccc1Cl,inactive
4,CCSc1oc(-c2ccc(F)cc2)nc1S(=O)(=O)c1ccc(C)cc1,inactive
5,Cc1nn(C(C)C(=O)NC2CCC(C)CC2)c(=O)c2c1sc1ccccc12 (stereo not given),inactive
6,COc1ccccc1-c1noc(CSc2nc3ccc(C)cc3[nH]2)n1,inactive
7,CCn1c(CC2C(=O)N(C)c3ccc(Br)cc32)nc2ccccc2c1=O (stereo not given),inactive
8,CCc1ccc(NC(=O)C2CCCN(S(=O)(=O)c3c(C)noc3/C=C/N(C)C)C2)cc1 (stereo not given),2.07 µM (active)
9,CCCCOC(=O)c1ccc(NC(=O)c2ccc3c(c2)CCN3S(=O)(=O)c2ccccc2)cc1,inactive
10,Cc1cccc(N2CCN(c3ncnc4c3nc3n4CCCCC3)CC2C)c1 (stereo not given),11.7 µM (active)
11,CCCOc1cccc(C2c3c(-c4ccccc4O)n[nH]c3C(=O)N2Cc2ccco2)c1 (stereo not given),inactive
12,CCS(=O)(=O)c1ncc(Cl)c(C(=O)Nc2ccc(S(=O)(=O)N(C)c3ccccc3)cc2)n1,0.927 µM (active)
13,O=C(Nc1ccc(-c2cc(C(F)(F)F)nn2-c2ccccc2)cc1)c1cccc(F)c1,inactive
14,CCc1nn(CC(=O)NCc2ccccc2)c(=O)c2cccn12,inactive
15,COc1ccccc1C1C=C(c2ccc(Cl)cc2)Nc2nc(-c3ccc(Cl)cc3)nn21 (stereo not given),inactive
16,CCOc1ccc(N(Cc2ccccc2)C(=O)c2nc(S(C)(=O)=O)ncc2Cl)cc1,2.07 µM (active)
17,COc1cc(C(=O)NC(c2ccccc2Cl)c2cc(Cl)c3cccnc3c2O)cc(OC)c1OC (stereo not given),inactive
18,COc1cc(OC)c(NC(=O)Nc2ccc3c(c2)N(C)C(=O)c2ccccc2S3)cc1Cl,5.21 µM (active)
19,CC(C)(C)OC(=O)N1CCC(c2c(C(=O)NCCN3CCC(Cc4ccccc4)CC3)cnn2-c2cccc(Cl)c2)CC1,10.4 µM (active)
20,CCOc1cc(C(=O)Nc2ccc(-c3cn4cccnc4n3)cc2)cc(OCC)c1OCC,inactive
